FMDV antiviral = High Throughput Screening for Foot and Mouth Disease Virus Antivirals | FMDV antiviral cell-based qHTS | Potency, µM (series often up to 57.9 µM), without a hit: at the top dose activity change, negative = inhibition, usual class: inhibitors | 410,000 compounds, 1.2% hits | AID 1159524, 2015; calls by dose curve; tested in HEK293T cells; also: read-out not given here; nearly all actives have a fitted effect of over 45% in size
AmpC detergent = qHTS Inhibitors of AmpC Beta-Lactamase (assay with detergent) | P00811 | AmpC hydrolysis of nitrocefin, absorbance 480 nm, 0.01% Triton | Potency, µM (series often up to 114 µM), inactives show at the top dose activity change, negative = inhibition, most hits filed as inhibitors | 370,000 compounds, 0.041% hits;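 also: 0% = no-compound wells and -100% = no-enzyme wells; nearly all actives have a fitted effect of over 25% in size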
Target sequence (P00811 whole entry, looked up): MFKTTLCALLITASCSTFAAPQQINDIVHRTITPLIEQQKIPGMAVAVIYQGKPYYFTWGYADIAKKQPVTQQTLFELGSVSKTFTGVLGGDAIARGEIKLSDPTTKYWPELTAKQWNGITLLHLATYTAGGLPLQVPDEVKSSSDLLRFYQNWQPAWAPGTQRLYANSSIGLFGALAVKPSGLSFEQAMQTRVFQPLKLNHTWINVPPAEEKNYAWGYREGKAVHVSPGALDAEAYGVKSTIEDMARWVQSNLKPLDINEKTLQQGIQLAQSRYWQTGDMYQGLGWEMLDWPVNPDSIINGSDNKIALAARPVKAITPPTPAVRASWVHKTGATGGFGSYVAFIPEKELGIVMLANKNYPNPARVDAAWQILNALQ
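AmpC (5.3 nM in the dispensed reagent) in 20 mM phosphate pH 7.0 with 0.01% (detergent screen) or 0.0001% Triton X-100 was preincubated with compounds for 15 min at room temperature. Nitrocefin was then added from an 800 uM solution, and hydrolysis was followed at 480 nm.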
Sm TGR block = qHTS Assay for the Inhibitors of Schistosoma Mansoni Peroxiredoxins; purified TGR, DTNB reduction, TNB absorbance 405 nm; Schistosoma mansoni thioredoxin glutathione reductase (TGR), Q962Y6; Potency, µM (top dose mostly 114 µM), inactives show top-dose activity change, negative = inhibition, hits mostly inhibitors; 360,000 compounds, 3% hits; also: nearly all actives have a fitted effect of over 60% in size
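TGR 20 nM + NADPH 100 uM (dispensed conc.), cpd preinc 15 min RT; start with NADPH (500 uM addition) then DTNB (15 mM addition). Kinetic TNB absorbance, 405 nm filter. Four-parameter Hill fit across titration.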
AMA1-RON2 inh = qHTS for Inhibitors of AMA1-RON; Towards Development of Antimalarial Drug Lead: Primary Screen; Plasmodium falciparum AMA1 (3D7) - RON2 peptide interaction; AlphaScreen AMA1-biotinylated RON2 peptide binding; Potency, µM (titrated, usually from 58.2 µM), for inactives: at the top dose activity change, negative = inhibition, most hits filed as inhibitors; 360,000 compounds, 0.2% hits; AID 720542, 2013;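 also: 0% = vehicle wells and -100% = peptide control; nearly all actives have a fitted effect of over 45% in size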
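AMA1 (3D7) with his tag at 25 nM final met compounds first, then biotinylated RON2 peptide at 25 nM; detection used donor plus acceptor beads, 10 µg/mL apiece, read by AlphaScreen after 30 min at room temperature.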
AmpC inh no detg = qHTS Inhibitors of AmpC Beta-Lactamase (assay without detergent); P00811; AmpC nitrocefin hydrolysis, absorbance 480 nm, 0.0001% Triton; Potency, µM (highest dose often 57.1 µM), inactives show at the highest dose activity change, negative = inhibition, hits mostly inhibitors; 330,000 compounds, 0.52% hits;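 also: plate controls were no compound for no effect and no enzyme for full effect; nearly all actives have a fitted effect of over 20% in size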
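20 mM phosphate pH 7.0 + 0.01% (detergent screen) or 0.0001% Triton X-100; 5.3 nM AmpC reagent; cpd preinc 15 min RT; nitrocefin (800 uM stock) to start; A480 q20 s × 4 min; Activity was normalised to no-enzyme and no-compound control wells.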
The depositor's hits bear a star; ? = inconclusive; . = no result given. Rows were chosen to be rich in hits. Some 4.1% of all compounds tested hit in one or more screens of this group. Unless noted, calls follow the shape of the dose curve; as a rule, active = well fitted curve in the direction sought with a large enough effect; inconclusive = small, poorly fitted or top-dose-only effect, or another doubt; inactive = no such curve, though single readings can be large; an effect the other way counts as inactive or inconclusive. Unless noted, % is scaled to controls: 0 for no effect and ±100 for the full control effect; potency is read from the fitted curve at half-maximal effect.

SMILES	FMDV antiviral	AmpC detergent	Sm TGR block	AMA1-RON2 inh	AmpC inh no detg
c1ccc(-c2ccncc2)cc1	-10%	.	.	3%	-24%
CC1(C(=O)Nc2ccc3nc[nH]c3c2)CCN1C(=O)Cc1ccc(-c2ccccc2)cc1 (centres undefined)	32µM*	.	.	-9%	.
CC1CCN(S(=O)(=O)c2ccc3c(c2)N(CC(=O)N2CCN(c4ccccc4)CC2)C(=O)CO3)CC1	-17%	-4%	-9%	.	.
Cc1ccc(-c2cc(-c3ccco3)c(C#N)c(=O)[nH]2)cc1	-6%	-1%	2.2µM*	4%	-48%
C/C(=C\c1ccccc1)C1Nc2cccc3cccc(c23)N1	.	6%	13µM*	.	-14%
COc1ccc(CCNC(=O)c2ccc(CNS(=O)(=O)c3cc(C)ccc3C)cc2)cc1OC	20µM*	-13%	0%	4%	-10%
S=C(c1ccc(-c2ccccc2Cl)o1)N1CCCCC1	22%	?	-3%	?	-42%
CCc1ccc(NCc2cc3ccc(OC)cc3n(CC(=O)Nc3ccccc3OC)c2=O)cc1	0%	-3%	6%	.	.
COc1ccc(Cl)cc1C(=O)Nc1nc2ccccc2[nH]1	11µM*	-10%	-1%	93%	46%
COc1ccc(C(Nc2ccccn2)c2oc(CO)cc(=O)c2O)cc1 (centres undefined)	-3%	?	2.8µM*	-11%	-15%
CC(=O)N1CCCC1c1nc2ccccc2n1Cc1ccccc1C (centres undefined)	-4%	23%	5%	.	.
Cn1nnnc1SCC(=O)Nc1cccc(S(=O)(=O)N2CCCC2)c1	-11%	-5%	-29%	-6%	-12%
COc1cccc(-n2cc3c(=O)n(C)c(=O)n(C)c3c2)c1	15%	?	45µM*	3%	60%
Clc1ccc(CNc2ccc(N3CCN(Cc4ccccc4)CC3)cc2)cc1	?	-1%	-21%	7.9µM*	25%
Cc1nc(-c2c(-c3ccc(O)cc3O)noc2C(F)(F)F)cs1	35µM*	2%	0%	-3%	-33%
CC/C(=C\c1oc2cc3ccccc3cc2[n+]1CC)Nc1ccccc1	22µM*	?	20µM*	-3%	-8%
O=C(c1cnccn1)N1CCC2(CCCN(c3ccc(-c4ccccc4)cc3)C2)CC1	-27%	.	.	.	.
COc1cccc(-c2noc(COc3ccccc3Cl)n2)c1	71%	1%	13%	.	.
c1ccc(-c2nccc(-c3ccco3)n2)nc1	12%	-3%	-19%	48%	-9%
Cc1ccc(C)c(N2CCN(C(=O)C3CCN(c4nc5ccc(C)cc5[nH]4)CC3)CC2)c1	?	9%	4%	.	.
CCN(CC(=O)Nc1cc(Cl)ccc1C)C(=O)C1CCN(c2ncnc3sc(C)c(C)c23)CC1	18µM*	.	.	9%	.
Cc1ccc(Cl)cc1N1CCN(C(=O)C2CCN(S(C)(=O)=O)CC2)CC1	?	6%	-20%	1%	147%
CCCn1c(CC)nc([N+](=O)[O-])c1Sc1ccc(F)cc1	18µM*	5%	45µM*	-10%	-34%
CSc1ccc(N=Nc2c(C)[nH]n(C)c2=O)cc1	36%	-12%	0%	14µM*	49%
CN1CCN(C(=O)c2ccc(CS(=O)(=O)c3c(Cl)cccc3Cl)o2)CC1	-18%	-6%	-10%	16%	-34%
CC(=O)c1ccc(S(=O)(=O)N2Cc3ccccc3CC2C(=O)O)cc1 (centres undefined)	1%	-10%	11µM*	0%	-31%

Screens (PubChem BioAssay)
